Consider 19 compounds from PubChem BioAssay.

Experiment [1] in a line: antimalarial activity against Dd2 strain (AID 2302;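 active = growth inhibition above 50% at the single 2 µM test dose, taken to imply half-maximal potency below 2 µM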;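 also: 0% = DMSO untreated growth and 100% = chloroquine plus artemisinin killed control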). The settings on record: P. falciparum Dd2 in RBCs, LDH growth readout, 72 h; at 2 µM; stronger effect = higher value.
The nature of experiment [2]: human hepatoma cell viability loss – ATP luminescence, cytotoxicity control for P. falciparum antimalarial project, primary screen (AID 2303;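 active = inhibition above 50%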;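 also: 0% = DMSO wells and 100% = digitonin-killed cells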). The settings on record: HepG2 viability, 24-48 h, at 10 µM, stronger effect = higher value.
In experiment [3] the target is L-lactate dehydrogenase (Plasmodium falciparum (isolate CDC / Honduras)) (UniProt Q27743). The experiment is described as follows: PfLDH activity inhibition – cell lysate, 3D7 strain, counter-screen for P. falciparum growth inhibition project (AID 2304).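 Also: 0% = vehicle and 100% = reference inhibitor.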 The following applies: P. falciparum 3D7 crude extract, LDH APAD/NBT absorbance; at 2 µM; stronger effect = higher value.
Sequence of L-lactate dehydrogenase (Plasmodium falciparum (isolate CDC / Honduras)) (Q27743 whole entry, looked up): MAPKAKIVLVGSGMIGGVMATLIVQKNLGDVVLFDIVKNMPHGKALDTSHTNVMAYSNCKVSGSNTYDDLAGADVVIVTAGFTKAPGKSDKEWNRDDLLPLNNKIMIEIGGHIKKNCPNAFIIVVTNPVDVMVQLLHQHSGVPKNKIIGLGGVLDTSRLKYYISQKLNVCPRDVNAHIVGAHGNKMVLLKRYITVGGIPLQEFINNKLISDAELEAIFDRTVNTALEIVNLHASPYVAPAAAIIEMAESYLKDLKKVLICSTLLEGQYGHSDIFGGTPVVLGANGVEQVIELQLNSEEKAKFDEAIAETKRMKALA
Experiment [4] in a line: inhibition of 3D7 malaria parasite growth – strain 3D7 (AID 2306).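 Also: 0% = DMSO wells and 100% = chloroquine plus artemisinin control wells.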 The settings on record: P. falciparum 3D7 erythrocytic growth, LDH absorbance, 72 h; at 2 µM; stronger effect = higher value.
The target of experiment [5] is Plasmodium falciparum protein kinase 6 (PK6, PF3D7_1337100) (UniProt Q8IDW1). The experiment is described as follows: PfPK6 kinase inhibitors, biochemical, TCAMS library (AID 1159586). The following applies: recombinant PfPK6, Kinase-Glo ATP depletion luminescence. For orientation: Kinase-Glo reads ATP consumption through a luciferase reaction.
Sequence of Plasmodium falciparum protein kinase 6 (PK6, PF3D7_1337100) (Q8IDW1 1-305): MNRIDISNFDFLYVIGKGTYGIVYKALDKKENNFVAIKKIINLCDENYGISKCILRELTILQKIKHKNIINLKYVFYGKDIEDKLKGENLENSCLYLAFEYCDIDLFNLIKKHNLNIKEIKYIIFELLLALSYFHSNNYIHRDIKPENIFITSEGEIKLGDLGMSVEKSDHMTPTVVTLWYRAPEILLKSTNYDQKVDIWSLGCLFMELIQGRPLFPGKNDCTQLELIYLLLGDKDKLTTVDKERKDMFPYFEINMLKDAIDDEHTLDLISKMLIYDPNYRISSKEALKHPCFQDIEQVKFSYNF
Experiment [6] has as its target Protein kinase 7 (PK7), Plasmodium falciparum 3D7 (PF3D7_0213400) (UniProt Q7YTF7). Kind of experiment: inhibition of Plasmodium PK7 catalytic activity – biochemical, TCAMS antimalarial set, Kinase-Glo luminescence (AID 1159587). The following applies: recombinant PfPK7, Kinase-Glo ATP depletion luminescence.
The target of experiment [7] is Calcium-dependent protein kinase 4 (Plasmodium falciparum (isolate 3D7)) (UniProt Q8IBS5). Kind of experiment: PfCDPK4 kinase inhibitors, biochemical, TCAMS library (AID 1159588; cut-off not given, nearly all actives have IC50 up to about 0.91 µM). The following applies: recombinant PfCDPK4, Kinase-Glo ATP depletion luminescence.
Sequence of Calcium-dependent protein kinase 4 (Plasmodium falciparum (isolate 3D7)) (Q8IBS5 whole entry, looked up): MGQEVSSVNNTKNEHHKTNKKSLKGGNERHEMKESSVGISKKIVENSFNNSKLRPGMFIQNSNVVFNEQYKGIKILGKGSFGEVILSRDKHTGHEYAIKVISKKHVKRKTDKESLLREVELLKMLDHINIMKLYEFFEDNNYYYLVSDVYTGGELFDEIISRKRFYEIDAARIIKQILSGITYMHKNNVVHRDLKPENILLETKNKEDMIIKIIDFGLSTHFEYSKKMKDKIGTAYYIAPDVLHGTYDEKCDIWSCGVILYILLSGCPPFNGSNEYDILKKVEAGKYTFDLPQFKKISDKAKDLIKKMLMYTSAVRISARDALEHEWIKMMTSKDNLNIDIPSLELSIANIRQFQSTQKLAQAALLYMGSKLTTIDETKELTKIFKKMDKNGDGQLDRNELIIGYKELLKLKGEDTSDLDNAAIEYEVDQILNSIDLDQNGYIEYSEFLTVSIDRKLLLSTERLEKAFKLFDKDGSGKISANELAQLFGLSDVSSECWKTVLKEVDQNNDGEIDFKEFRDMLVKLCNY
Experiment [8] deals with Aerobactin synthetase IucA (Klebsiella pneumoniae). The experiment is described as follows: inhibition of K. pneumoniae IucA enzyme – biochemical, Tocris library, absorbance (AID 1345561).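 Also: 100% = enzyme without compound and 0% = no enzyme.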 The following applies: purified IucA enzyme assay, absorbance (OD) read-out; stronger effect = lower value;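 tested at 8 µM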.
The nature of experiment [9]: viability loss in pontine glioma line – cell-based, SU-DIPG-XVII, MIPE5.0, CellTiter-Glo, qHTS, dose response (AID 1347060; cut-off not given, nearly all actives have AC50 up to about 26 µM;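 also: cells exposed to compound for 48 hours before viability readout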). The following applies: CellTiter-Glo ATP luminescence. (ATP-based viability assays read luminescence as a measure of living cells.)
A short description of experiment [10]: viability loss in pontine glioma line – cell-based, SU-DIPG-XIII, MIPE4.0, CellTiter-Glo, qHTS, dose response (AID 1347061; cut-off not given, nearly all actives have AC50 up to about 37 µM;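 also: cells exposed to compound for 48 hours before readout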). The following applies: CellTiter-Glo ATP luminescence.
Experiment [11] can be described thus: viability loss in pontine glioma line – cell-based, JHH-DIPG-1, MIPE4.0, CellTiter-Glo, qHTS, dose response (AID 1347062; cut-off not given, nearly all actives have AC50 up to about 27 µM;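 also: cells exposed to compound for two days before readout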). The following applies: JHH-DIPG-1 viability, CellTiter-Glo ATP luminescence.
The nature of experiment [12]: viability loss in pontine glioma line – cell-based, SU-DIPG-IV, MIPE4.0, CellTiter-Glo, qHTS, dose response (AID 1347063; cut-off not given, nearly all actives have AC50 up to about 30 µM;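 also: compound exposure lasted 48 hours before the viability readout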). The settings on record: CellTiter-Glo ATP luminescence.
Experiment [13] in a line: viability loss in pontine glioma line – cell-based, SU-DIPG-XIII, MIPE5.0, CellTiter-Glo, qHTS, dose response (AID 1347064; cut-off not given, nearly all actives have AC50 up to about 23 µM;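 also: cells exposed to compound for 48 hours before the viability read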). The following applies: CellTiter-Glo ATP luminescence.
The nature of experiment [14]: viability loss in pontine glioma line – cell-based, SU-DIPG-XXV, MIPE5.0, CellTiter-Glo, qHTS, dose response (AID 1347065; cut-off not given, nearly all actives have AC50 up to about 26 µM;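 also: cells exposed to compound for 48 hours before ATP readout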). The following applies: CellTiter-Glo ATP luminescence.
Experiment [15] can be described thus: growth inhibition of DIPG cells – cell-based, MIPE4.0 library, CellTiter-Glo luminescence, qHTS (AID 1347066; cut-off not given, nearly all actives have AC50 up to about 30 µM;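 also: cells exposed to compound for 48 hours before readout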). The settings on record: SU-DIPG-VI viability, CellTiter-Glo ATP luminescence.
Experiment [16] is described as follows: JHH-DIPG-1 glioma cell viability, MIPE5.0 library, CellTiter-Glo luminescence, qHTS (AID 1347067; cut-off not given, nearly all actives have AC50 up to about 26 µM;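 also: cells exposed to compound for 48 hours before readout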). The following applies: JHH-DIPG-1 glioma viability, CellTiter-Glo ATP luminescence.
A short description of experiment [17]: growth inhibition of DIPG cells – cell-based, MIPE5.0 library, qHTS (AID 1347068; cut-off not given, nearly all actives have IC50 up to about 30 µM). The following applies: SU-DIPG-XXV viability. (In general: Quantitative high-throughput screening tests each substance at several concentrations.)
A short description of experiment [18]: viability loss with induced miR-34 in A549 – imaging, A549 dox-inducible miR-34, nuclei and caspase counts, primary screen (AID 1347080;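 active = compounds whose cell count with miR-34 switched on is under 0.7 times the count with it off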). The following applies: A549 miR-34 inducible, Hoechst nuclei count, 48 h.
Experiment [19] is described as follows: compounds altering HSF1 focus formation in cells – imaging, Selleck Cancer Library (AID 1347162; in the data active = plate-normalised HSF1 focus index below about 0.46). The following applies: human cells, HSF1 nuclear foci imaging, at 10 µM; SSMD: measured here: HSF1 foci SSMD mean; cell count: measured here: cell number; plate-normalised HSF1 focus index: stronger effect = lower value.
Experiment [20] is described as follows: galactose survival enhancers in mitochondrial complex I cybrids – cell-based, galactose medium, ATP luminescence, primary screen (AID 1645843;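 active = z-score of at least 1.8 in each of two replicates, scored against plate mean and spread of sample wells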;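 also: positive z means more ATP and so rescue of galactose-driven cybrid death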). The settings on record: complex I mutant cybrid cells, 72 h, stronger effect = higher value.

Records with an inconclusive call do not appear. For some of these results: Potency and affinity values are given separately. Calls of active or inactive are those of the source. Unless noted, no rule for the calls is given here.

Sequence of Protein kinase 7 (PK7), Plasmodium falciparum 3D7 (PF3D7_0213400) (Q7YTF7 1-343): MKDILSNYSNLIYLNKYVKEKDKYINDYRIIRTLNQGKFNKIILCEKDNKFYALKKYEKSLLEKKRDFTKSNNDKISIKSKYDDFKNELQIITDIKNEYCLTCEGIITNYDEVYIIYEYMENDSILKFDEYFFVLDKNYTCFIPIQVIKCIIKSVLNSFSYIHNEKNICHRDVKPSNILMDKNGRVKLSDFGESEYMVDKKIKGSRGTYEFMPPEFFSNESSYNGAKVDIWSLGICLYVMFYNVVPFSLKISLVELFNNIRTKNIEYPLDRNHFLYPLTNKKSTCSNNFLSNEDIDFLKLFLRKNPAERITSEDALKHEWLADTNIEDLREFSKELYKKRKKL

In general, inhibition refers to the relative decrease from the control value, in per cent. For the compound `COc1ccc(C(=O)NCC(C)(C)c2nc(-c3ccc(Cl)c(O)c3)c(-c3ccncc3)[nH]2)cc1OCCN(C(C)C)C(C)C`, the growth inhibition is 96% (active) in experiment [1] and 102% (active) in experiment [4]. Also, the inhibition in [2] was 62% (active); in [3] it was 4% (inactive). The result in [5], in experiment [6] and in [7] was inactive.
Take `CC(C)(CNCc1ccc(OC(F)(F)F)cc1)c1nc(-c2ccc(Cl)c(O)c2)c(-c2ccncc2)[nH]1`: the growth inhibition in experiment [1] was 99% (active); in [4], 102% (active). The results for the inhibition in [2] and in experiment [3] were 38% (inactive) and -2% (inactive), respectively. Further, the result in experiment [5], in experiment [6] and in [7] was inactive.
Turning to `CCn1c(-c2nonc2N)nc2c(-c3cccc(NC(=O)Nc4ccccc4Cl)c3)ncc(OCCCN)c21`, the growth inhibition was 74% (active) in experiment [1] and 99% (active) in [4]. Besides, the inhibition was 2% (inactive) in experiment [2] and -4% (inactive) in [3]. Also, the result in experiment [5] and in experiment [6] was inactive.
In the case of `O=C(NCCN1CCCCC1)c1cccc(Nc2nccc(Nc3ccc(Oc4ccccc4)cc3)n2)c1`, the growth inhibition in experiment [1] is 86% (active); in [4], 99% (active). Besides, the values for the inhibition in [2] and in experiment [3] were 50% (active) and -2% (inactive), respectively. Moreover, the outcome in experiment [5], in [6] and in experiment [7] was inactive.
In the case of `O=c1[nH]ccc2nc(N[C@@H]3CCNC3)nc(Nc3cc(Cl)cc(Cl)c3)c12`, the values for the growth inhibition in experiment [1] and in experiment [4] were 99% (active) and 101% (active), respectively. Further, the values for the inhibition in [2] and in [3] were 99% (active) and -2% (inactive), respectively. Also, the outcome in experiment [5] and in experiment [6] was inactive.
Regarding `O=C(NCCCN1CCOCC1)c1cccc(Nc2nccc(Nc3ccc(Oc4ccccc4)cc3)n2)c1`, the values for the growth inhibition in experiment [1] and in experiment [4] were 22% (inactive) and 98% (active), respectively. In addition, the inhibition is 34% (inactive) in experiment [2] and -9% (inactive) in experiment [3]. For the same compound, the result in [5], in experiment [6] and in experiment [7] was inactive.
As to `CN(C)CCNCc1ccc(-c2ccc3c(Nc4ccc(Oc5ccccc5)cc4)ccnc3c2)o1`, the growth inhibition in experiment [1] is 99% (active); in [4], 100% (active). In addition, the figures for the inhibition in experiment [2] and in experiment [3] were 19% (inactive) and 2% (inactive), respectively. In addition, the outcome in experiment [5], in [6] and in [7] was inactive.
As to `CN1CCN(Cc2ccc(-c3ccc4c(Nc5ccc(Cl)cc5F)ccnc4c3)o2)CC1`, the growth inhibition in [1] is 100% (active); in experiment [4], 102% (active). In addition, the inhibition in experiment [2] is 47% (inactive); in [3], -3% (inactive). Further, the result in experiment [5], in experiment [6] and in experiment [7] was inactive.
Take `O=C(NC1CC1)c1ccc(Nc2nccc(-c3c(-c4cccc(NC(=O)c5c(F)cccc5F)c4)nn4ccccc34)n2)cc1`: the growth inhibition was 96% (active) in experiment [1] and 94% (active) in experiment [4]. Further, the inhibition in experiment [2] was 84% (active); in experiment [3], -1% (inactive). The result in experiment [5], in experiment [6] and in experiment [7] was inactive.
Consider `c1cncc(Oc2ccc(Nc3ccnc4cc(-c5cccc(CNCCN6CCOCC6)c5)ccc34)cc2)c1`, for which the growth inhibition in [1] was 99% (active); in [4] it was 101% (active). The inhibition in experiment [2] was 14% (inactive); in experiment [3], 4% (inactive). Moreover, the outcome in experiment [5], in [6] and in experiment [7] was inactive.
For the compound `Oc1cccc(Nc2ccnc3cc(-c4nccs4)ccc23)c1`, the inhibition in experiment [2] is -10% (inactive); in experiment [3] it was -7% (inactive). Moreover, the growth inhibition in experiment [4] was 98% (active). Further, the result in experiment [5], in experiment [6] and in [7] was inactive.
As for `O=C(Nc1c(F)cccc1F)c1cccc(-c2nn3ccccc3c2-c2ccnc(Nc3cccc(-c4cnco4)c3)n2)c1`, the figures for the growth inhibition in [1] and in experiment [4] were 94% (active) and 95% (active), respectively. The inhibition in [2] is 96% (active); in experiment [3], -6% (inactive). Also, the outcome in experiment [5] and in experiment [6] was inactive.
Consider `O=C(Nc1cccc(-c2nn3ncccc3c2-c2ccnc(Nc3ccccc3)n2)c1)c1c(F)cccc1F`, for which the growth inhibition in experiment [1] was 96% (active); in experiment [4] it was 98% (active). Further, the inhibition is 51% (active) in [2] and 0% (inactive) in experiment [3]. For the same compound, the result in [5] and in experiment [6] was inactive.
With `Cc1cccc2[nH]c(-c3cc(-c4cn[nH]c4)cnc3N)nc12`, the growth inhibition in experiment [1] was 93% (active); in [4], 101% (active). The inhibition in [2] was 37% (inactive); in experiment [3], 0% (inactive). Moreover, the result in experiment [5], in experiment [6] and in experiment [7] was inactive.
Consider `O=C(Nc1cccc(-c2nn3ccccc3c2-c2ccnc(Nc3ccc(C(=O)N4CCOCC4)cc3)n2)c1)c1c(F)cccc1F`, for which the growth inhibition in experiment [1] was 97% (active); in experiment [4], 99% (active). In addition, the values for the inhibition in experiment [2] and in experiment [3] were 72% (active) and 4% (inactive), respectively. In addition, the result in experiment [5] and in [6] was inactive.
Regarding `CNCC(C)(C)c1nc(-c2ccc(Cl)c(O)c2)c(-c2ccncc2)[nH]1`, the growth inhibition in [1] is 96% (active); in [4], 98% (active). The inhibition was 46% (inactive) in experiment [2] and -2% (inactive) in experiment [3]. For the same compound, the outcome in experiment [5], in [6] and in [7] was inactive.
For orientation: remaining activity means the signal under treatment as a percentage of the control signal. In general, AC50 refers to the concentration giving half of the maximal activity seen. In the case of `Cc1[nH]c(/C=C2\C(=O)Nc3ccc(S(=O)(=O)Cc4c(Cl)cccc4Cl)cc32)c(C)c1C(=O)N1CCC[C@@H]1CN1CCCC1`, the results for the growth inhibition in experiment [1] and in experiment [4] were 92% (active) and 85% (active), respectively. Besides, the inhibition is 33% (inactive) in experiment [2] and -1% (inactive) in [3]. Besides, the result in [5], in [6], in experiment [10] and in experiment [17] was inactive. For the same compound, the remaining activity in [8] is 123% (inactive). Also, the half-maximal activity concentration (AC50) in [9] was 9.34 µM (active); in experiment [11], 26.4 µM (active); in [12] it was 23.5 µM (active); in experiment [13], 9.34 µM (active); in experiment [14] it was 8.33 µM (active); in experiment [15], 8.33 µM (active). Further, the AC50 in experiment [16] was 5.9 µM (active). Besides, the fold change in [18] (stronger effect = lower value, cell number ratio, induced over uninduced) was 1.1 (inactive); in experiment [18] (measured here: relative caspase fold change +Dox/-Dox) it was 1.29. The cell count in experiment [18] (measured here: total cells with miR-34 induction, stronger effect = lower value) was 5950; in experiment [18] (measured here: total cells without miR-34 induction), 5410; in [19], 7510. The compound also registered an SSMD in [19] of 0.661. The plate-normalised HSF1 focus index in [19] was 1.05 (inactive). In addition, the z-score in [20] was -0.7 (inactive).
On to `NS(=O)(=O)c1cccc(Nc2nc(N[C@@H]3CCNC3)nc3cc[nH]c(=O)c23)c1`, for which the growth inhibition in experiment [1] is 98% (active); in [4] it was 99% (active). Further, the inhibition was 7% (inactive) in [2] and 0% (inactive) in experiment [3]. Besides, the outcome in [5] and in experiment [6] was inactive.
With `NC[C@H](CC1CCCCC1)NC(=O)c1ccc(-c2ccnc3[nH]ccc23)s1`, the growth inhibition in experiment [1] is 4% (inactive); in experiment [4] it was 98% (active). Further, the inhibition in experiment [2] was 39% (inactive); in experiment [3] it was 5% (inactive). For the same compound, the result in experiment [5] and in experiment [6] was inactive.
